Measurements reported in PubChem BioAssay (EPA / NIEHS).
Active and inactive are the calls of the source. The calls were made as follows: active = hit-call score of the fitted dose curve at least 0.9, where 1 is the maximum; inactive = score below 0.9.

Assays:
Settings in all cases: mRNA level, 48 h; actives raise or lower the signal
[1] = read-out: growth arrest and DNA damage 45 (GADD45G), GADD45G (gene 10912); test: LTEA_HepaRG_GADD45G: Life Technologies and Expression Analysis (LTEA) Assay for growth arrest and DNA damage 45 (GADD45G) using HepaRG (AID 2283499)
Procedure, shortened: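 HepaRG, 48 h exposure, top 100 uM, half-log 8-point series, 0.5% DMSO vehicle, duplicates. Readout: GADD45G transcript by qRT-PCR (Fluidigm array), housekeeping-normalised (ACTB/GAPDH/POLR2A). Bidirectional curve fit vs DMSO baseline.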

[2] = read-out: Glutamate-cysteine ligase regulatory (GCLM), GCLM (gene 2730); test: LTEA_HepaRG_GCLM: Life Technologies and Expression Analysis (LTEA) Assay for Glutamate-cysteine ligase regulatory (GCLM) using HepaRG (AID 2283500)
Procedure, shortened: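 Endpoint is GCLM transcript level by qRT-PCR, normalized to three housekeeping genes, after 48 h chemical exposure of human HepaRG cells (0.5% DMSO vehicle, top 100 uM, half-log dilutions). Fitting was bidirectional relative to DMSO.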

[3] = read-out: Glutathione S-transferase M3 (GSTM3), GSTM3 (gene 2947); test: LTEA_HepaRG_GSTM3: Life Technologies and Expression Analysis (LTEA) Assay for Glutathione S-transferase M3 (GSTM3) using HepaRG (AID 2283501)
Procedure, shortened: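 qRT-PCR read-out of GSTM3 transcript, normalized to three housekeeping genes, from human HepaRG cells after 48 h chemical exposure. Eight-point half-log series, top 100 uM, 0.5% DMSO vehicle; gain or loss fitted relative to DMSO baseline.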

[4] = read-out: Heat shock 70 kDa protein 1 (HSPA1A), gene 3303; test: LTEA_HepaRG_HSPA1A: Life Technologies and Expression Analysis (LTEA) Assay for Heat shock 70 kDa protein 1 (HSPA1A) using HepaRG (AID 2283502)
Procedure, shortened: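 Cells were plated and cultured for 48 h, then switched to serum-free induction medium. Chemicals were added at eight half-log concentrations up to 100 uM for 48 h. RNA was then isolated and HSPA1A measured by qRT-PCR with bidirectional curve fitting against DMSO.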

[5] = read-out: 3-Hydroxy-3-Methylglutaryl-CoA Synthase 2 (HMGCS2), HMGCS2 (gene 3158); test: LTEA_HepaRG_HMGCS2: Life Technologies and Expression Analysis (LTEA) Assay for 3-Hydroxy-3-Methylglutaryl-CoA Synthase 2 (HMGCS2) using HepaRG (AID 2283504)
Procedure, shortened: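 qRT-PCR read-out of HMGCS2 transcript, normalised to three housekeeping genes, in HepaRG cells after 48 h chemical exposure. Eight-point curves from 100 uM, half-log dilutions, 0.5% DMSO vehicle; gain or loss fitted relative to DMSO baseline.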

HGF (gene 3082) = test: LTEA_HepaRG_HGF: Life Technologies and Expression Analysis (LTEA) Assay for Hepatocyte Growth Facto (HGF) using HepaRG (AID 2283505)
Procedure, shortened: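 HepaRG, 48 h dosing, 8-pt half-log series from 100 uM in 0.5% DMSO, duplicates. Readout: TaqMan qRT-PCR of HGF mRNA, housekeeping-normalized; bidirectional curve fit vs DMSO baseline.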

[6] = read-out: Insulin Like Growth Factor 1 (IGF1), IGF1 (gene 3479); test: LTEA_HepaRG_IGF1: Life Technologies and Expression Analysis (LTEA) Assay for Insulin Like Growth Factor 1 (IGF1) using HepaRG (AID 2283506)
Procedure, shortened: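 Cells are thawed, plated and cultured 48 h, then exposed in duplicate to chemical (highest 100 uM, half-log steps, 0.5% DMSO) for another 48 h. Total RNA is analysed by Fluidigm qRT-PCR for IGF1 expression relative to vehicle.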

[7] = read-out: Intercellular Adhesion Molecule 1 (ICAM1), ICAM1 (gene 3383); test: LTEA_HepaRG_ICAM1: Life Technologies and Expression Analysis (LTEA) Assay for Intercellular Adhesion Molecule 1 (ICAM1) using HepaRG (AID 2283507)
Procedure, shortened: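 HepaRG, 48 h exposure, 8-pt half-log series from 100 uM, 0.5% DMSO vehicle, duplicates. Readout: TaqMan qRT-PCR mRNA, housekeeping-normalized (ACTB/GAPDH/POLR2A). Bidirectional curve fit vs DMSO baseline.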

[8] = read-out: Insulin-like growth factor-binding protein 1 (IGFBP1), IGFBP1 (gene 3484); test: LTEA_HepaRG_IGFBP1: Life Technologies and Expression Analysis (LTEA) Assay for Insulin-like growth factor-binding protein 1 (IGFBP1) using HepaRG (AID 2283508)
Procedure, shortened: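 qRT-PCR mRNA read-out (TaqMan, Fluidigm array), normalised to three housekeeping genes; HepaRG cells, 48 h exposure, 8-pt half-log series from 100 uM, 0.5% DMSO vehicle; bidirectional curve fit vs DMSO baseline.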

[9] = read-out: Interleukin 6 (IL6), IL6 (gene 3569); test: LTEA_HepaRG_IL6: Life Technologies and Expression Analysis (LTEA) Assay for Interleukin 6 (IL6) using HepaRG (AID 2283509)
Procedure, shortened: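 qRT-PCR read-out of IL6 transcript, normalized to three housekeeping genes, after 48 h chemical exposure of HepaRG cells; 8-point half-log series, top 100 uM, 0.5% DMSO vehicle. Bidirectional curve fitting against DMSO baseline.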

[10] = read-out: Interleukin 6 Receptor (IL6R), IL6R (gene 3570); test: LTEA_HepaRG_IL6R: Life Technologies and Expression Analysis (LTEA) Assay for Interleukin 6 Receptor (IL6R) using HepaRG (AID 2283510);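 as to AC50: differentiated human HepaRG liver cells in serum-free induction medium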
Procedure, shortened: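 Cells were thawed, plated and cultured 48 h, then medium was changed to serum-free induction medium. Chemicals were added in duplicate (100 uM top, half-log steps, 0.5% DMSO) for 48 h. Lysates were analyzed by qRT-PCR for IL6R expression.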

[11] = read-out: Potassium channel subfamily K member 1 (KCNK1), KCNK1 (gene 3775); test: LTEA_HepaRG_KCNK1: Life Technologies and Expression Analysis (LTEA) Assay for Potassium channel subfamily K member 1 (KCNK1) using HepaRG (AID 2283511)
Procedure, shortened: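 HepaRG, 48 h exposure, 8-pt half-log series top 100 uM, 0.5% DMSO vehicle, duplicates. Readout: KCNK1 transcript by qRT-PCR (Fluidigm array), housekeeping-normalized; bidirectional curve fit relative to DMSO baseline.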

[12] = read-out: Keratin 19 (KRT19), KRT19 (gene 3880); test: LTEA_HepaRG_KRT19: Life Technologies and Expression Analysis (LTEA) Assay for Keratin 19 (KRT19) using HepaRG (AID 2283512)
Procedure, shortened: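 HepaRG, 48 h chemical exposure, 8-pt half-log CRC from 100 uM, 0.5% DMSO vehicle, duplicates. Readout: TaqMan qRT-PCR of KRT19 mRNA, housekeeping-normalized (ACTB/GAPDH/POLR2A). Bidirectional fit vs DMSO baseline.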

[13] = read-out: JUN Transcription Factor, JUN (gene 3725); test: LTEA_HepaRG_JUN: Life Technologies and Expression Analysis (LTEA) Assay for JUN Transcription Factor using HepaRG (AID 2283513)
Procedure, shortened: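 Read-out is JUN transcript level by TaqMan qRT-PCR, normalized to ACTB, GAPDH and POLR2A, after 48 h chemical treatment of HepaRG cells. Concentration-response spanned eight half-log points up to 100 uM in 0.5% DMSO.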

[14] = read-out: Lipase C (LIPC), LIPC (gene 3990); test: LTEA_HepaRG_LIPC: Life Technologies and Expression Analysis (LTEA) Assay for Lipase C (LIPC) using HepaRG (AID 2283514)
Procedure, shortened: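 HepaRG, 48 h exposure, 8-pt half-log series from 100 uM in 0.5% DMSO, duplicates. Readout: LIPC mRNA by Fluidigm qRT-PCR, housekeeping-normalized (ACTB/GAPDH/POLR2A). Gain or loss fitted bidirectionally against DMSO baseline.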

[15] = read-out: Lipoprotein lipase (LPL), LPL (gene 4023); test: LTEA_HepaRG_LPL: Life Technologies and Expression Analysis (LTEA) Assay for Lipoprotein lipase (LPL) using HepaRG (AID 2283515)
Procedure, shortened: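 HepaRG, 48 h exposure, 8-pt half-log dilutions from 100 uM, 0.5% DMSO vehicle, duplicates; qRT-PCR (Fluidigm array) of LPL mRNA vs housekeeping genes; bidirectional curve fit relative to DMSO baseline.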

[16] = read-out: MicroRNA 122 (MIR122), gene 406906; test: LTEA_HepaRG_MIR122: Life Technologies and Expression Analysis (LTEA) Assay for MicroRNA 122 (MIR122) using HepaRG (AID 2283516); also: the transcript read is the microRNA miR-122
Procedure, shortened: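 Human liver HepaRG cultures receive test chemicals for 48 h at eight half-log concentrations from 100 uM. Expression is quantified by qRT-PCR with ACTB/GAPDH/POLR2A normalization and fitted bidirectionally against 0.5% DMSO.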

[17] = read-out: matrix metalloproteinase-10 (MMP10), MMP10 (gene 4319); test: LTEA_HepaRG_MMP10: Life Technologies and Expression Analysis (LTEA) Assay for matrix metalloproteinase-10 (MMP10) using HepaRG (AID 2283517)
Procedure, shortened: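 Transcript levels come from Fluidigm qRT-PCR normalized to three housekeeping genes, with curves fitted bidirectionally against 0.5% DMSO. Human HepaRG cells were dosed for 48 hours at concentrations up to 100 uM.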

MYC, MYC (gene 4609) = test: LTEA_HepaRG_MYC: Life Technologies and Expression Analysis (LTEA) Assay for MYC using HepaRG (AID 2283518)
Procedure, shortened: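 qRT-PCR read-out of MYC transcript (Fluidigm TaqMan, housekeeping-normalized) after 48 h chemical exposure of HepaRG cells; eight concentrations, top 100 uM, half-log steps. Bidirectional curve fitting against 0.5% DMSO vehicle baseline.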

Measured: AC50

Cc1ccc(C)c(C)c1
inactive: all assays above

C[Si]1(C)O[Si](C)(C)O[Si](C)(C)O[Si](C)(C)O1
inactive: all assays above

COC(=O)c1ccc(O)cc1
inactive: all assays above

CN[C@H]1CC[C@@H](c2ccc(Cl)c(Cl)c2)c2ccc(S(N)(=O)=O)cc21
active: [1] 71.1 µM | [4] 72.1 µM | [5] 50 µM | [6] 87.7 µM | [7] 74.8 µM | [8] 57.7 µM | [9] 77.4 µM | [10] 50 µM | [12] 10.9 µM | [13] 94.5 µM | [14] 15.8 µM | [15] 11.9 µM | [17] 66.4 µM
inactive: [2] | [3] | HGF (gene 3082) | [11] | [16] | MYC, MYC (gene 4609)
